Measured values from PubChem BioAssay (NCI).
About 83,000 compounds went through this panel and 20% of them were active in at least one assay; those are over-represented in the sample as a whole.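 For each line, cells grew in 96-well plates with the test compound present at a single concentration for 48 hours.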 Values without a mark were called inactive. Calls of active or inactive are those of the source. How the source made its calls: active means growth percent below 10; inactive means the rest.

system: HL-60(TB) leukemia; test: NCI-60 one-dose screen, 48 h (100 = growth as untreated, 0 = no growth, -100 = all killed); details: 10 µM unless noted

SMILES	growth
O=C1NC(=O)C(=Cc2cn(Cc3cn(Cc4ccc(Cl)cc4Cl)nn3)c3ccccc23)C(=O)N1	73.8%
c1ccc2c(NCCCN3CCN(CCCNc4c5ccccc5nc5ccccc45)CC3)c3ccccc3nc2c1	-23.8% [100 µM] (active)
COc1ccccc1Nc1nc(-c2cc3cccc(C(F)(F)F)c3oc2=O)cs1	-5.62% (active)
CCCCC1CCc2cccc3c(SCC(=O)N(C)c4ccc(Cl)cc4)cc[n+]1c23 (stereo not drawn)	91.4%
Nc1ccc(/C=N/Nc2ccnc3c(N)cccc23)c2cccnc12	-60.4% (active)
CCc1ccc(C(=Nc2ccc(N(C)C(=O)CN3CCN(C)CC3)cc2)c2c(O)[nH]c3ccc(C(=O)OC)cc23)cc1	-67% (active)
O=C1Nc2ccccc2/C1=N/c1nc(-c2ccc(Cl)cc2)cs1	7.82% (active)
CC(C)=CC(=O)OC(=O)C=C(C)C	104%
O=C(COCc1c(-c2ccccc2)no[n+]1[O-])Nc1ccc(C(=O)/C=C/c2ccc3c(c2)OCO3)cc1	88.7%
COc1ccc(Nc2cc(NC(=O)CNc3cc(OC)c(Cl)c(OC)c3Cl)ncn2)cc1	75.1%
COc1ccc(/C=C\c2cc(OC)c(OC)c(OC)c2)cc1OCC(=O)Nc1nc2ccccc2s1	18.7%
Cc1cc(C)c(S(=O)(=O)N2CCN(c3cc4c(cc3F)c(=O)c(C(=O)O)cn4C3CC3)CC2)c(C)c1	8.72% (active)
O=C(O)c1ccc2c(c1Sc1ccccc1)C(=O)c1ccccc1C2=O	95.8%
